Assay results: PubChem BioAssay AID1509 (The Scripps Research Institute Molecular Screening Center, 2009)
Out of some 220,000 compounds screened, about 770 (0.35%) were called active. Cut-off read from the data, not from the text of the source: active = activation above about 11%; inactive = the rest. The full list was thinned out, with actives kept by preference.

Biological target: Sphingosine 1-phosphate receptor 4 (Homo sapiens) (UniProt O95977)
Experiment: activators of human S1P4 receptor – cell-based, primary screen (AID 1509);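 note: 0% = DMSO vehicle and 100% = reference agonist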
Conditions: S1P4-expressing cell line, agonist reporter assay; at 4.98 µM; stronger effect = higher value

Sequence of Sphingosine 1-phosphate receptor 4 (Homo sapiens) (O95977 whole entry, looked up): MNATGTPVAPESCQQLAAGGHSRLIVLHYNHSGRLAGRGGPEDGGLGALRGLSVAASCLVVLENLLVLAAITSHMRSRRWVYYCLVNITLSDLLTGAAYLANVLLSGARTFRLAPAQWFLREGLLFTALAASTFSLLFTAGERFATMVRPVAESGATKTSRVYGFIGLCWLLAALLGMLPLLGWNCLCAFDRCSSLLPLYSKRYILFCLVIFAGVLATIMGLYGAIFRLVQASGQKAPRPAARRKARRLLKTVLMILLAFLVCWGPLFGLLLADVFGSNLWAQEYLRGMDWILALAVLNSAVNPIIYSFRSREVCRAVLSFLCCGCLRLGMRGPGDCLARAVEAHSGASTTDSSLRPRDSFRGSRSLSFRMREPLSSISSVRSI

activation, active:
O=C(COC(=O)Cc1ccc(F)cc1)Nc1cc(S(=O)(=O)N2CCOCC2)ccc1N1CCCC1 17.3%, COc1ccc(N2C(=O)C(Cc3ccccc3)NC2=S)cc1 (centres undefined) 18.3%, CSc1sc(C(=O)NNC(=O)c2ccc(Cl)cc2)c2c1C=CCC2 13.5%, CCC(C)NC(=O)C1c2ccccc2Oc2ccccc21 (centres undefined) 15.7%, O=C(CSc1nncn1-c1cccnc1)N1CCOCC1 44.7%, Cc1cc(C)c(C#N)c(SCC(=O)NN2CC(=O)N(c3ccccc3F)CC2=O)n1 55.1%, CCCCCNC(=O)c1cccnc1SCC(=O)Nc1ccccc1OC 19.3%

activation, inactive:
O=C(COc1cccc2ccccc12)Nc1cc(S(=O)(=O)N2CCOCC2)ccc1N1CCOCC1 -0.32%, CC(C)(C)OC(=O)N1CCC(NC(=O)c2[nH]cnc2C(=O)N[C@@H](Cc2ccccc2)C(=O)OCc2ccccc2)CC1 0.67%, CCn1c(CNC(=O)c2ccco2)nnc1SCC(=O)Nc1cccc(F)c1 1.91%, COc1ccc(N(CC(=O)NC2CCCC2)C(=O)CS(=O)CC(=O)Nc2ccc3c(c2)OCO3)cc1 (centres undefined) 1.8%, Cc1ccc(N/C(N)=N/c2nc(C(F)(F)F)cc(C(F)(F)F)n2)cc1 2.06%, COCCN(CCOC)S(=O)(=O)c1ccc(/C(O)=C(\C#N)c2nc3ccccc3[nH]2)cc1 0.35%, Cc1ccc(CSc2nnc(-c3cnccn3)n2C)cc1 -0.85%, Cc1cc2c(cc1C)N(Cc1ccccc1)C1=NCCCN12 -0.25%, CCN(CC)CCCSc1nc2ccccc2s1 -1.06%, O=C(O)CCn1cc(/C=C/C(=O)c2ccc(Cl)cc2)c(-c2cccc(Br)c2)n1 0.7%, CCOC(=O)N1CCN(c2c(NCCN3CCN(c4ccccc4F)CC3)c(=O)c2=O)CC1 1.24%, CC(=O)Nc1ccc(NC(=O)CSc2ncnc3c2cnn3Cc2ccccc2)cc1 -0.48%, Cc1cc2c(C)nc(N/N=C/c3ccccc3)nc2o1 -1.39%, Cc1cc(C)cc(NC(=O)Cn2cnc3c(nnn3Cc3ccc(F)cc3)c2=O)c1 -0.07%, CC(=O)c1ccc(N2CCN(C(=O)c3ccc4nc[nH]c4c3)CC2)cc1 0.76%, O=C(O)/C=C/C(=O)NNc1ccc([N+](=O)[O-])cc1 -0.64%, CN(C)S(=O)(=O)c1ccc(Cl)c(NC(=O)COC(=O)CC(NC(N)=O)c2ccc(Cl)cc2)c1 (centres undefined) 1.79%, O=C(Nc1nnc(SCc2c(Cl)cccc2Cl)s1)c1cccc([N+](=O)[O-])c1 1.12%, Cc1csc(/N=C/N(C)C)c1C#N 0.51%, O=C(COC(=O)C1CCN(S(=O)(=O)c2ccc3c(c2)OCCO3)CC1)Nc1ccccc1OC(F)F 2.37%, O=C(COC(=O)c1ccccc1SCC(=O)NC1CCCCC1)NC1CCCCC1 0.41%, Cn1nnnc1NCc1ccc(Cl)c(Cl)c1 0.14%, NC(=O)c1ccccc1N=Cc1ccc2ccccc2c1 0.55%, CCN(CC)C(=O)Cn1cc(S(=O)(=O)CC(=O)NCc2ccc3c(c2)OCO3)c2ccccc21 -1.22%, CC(C)(C)n1cnnc1Sc1ccc([N+](=O)[O-])cn1 -0.36%, CC(=O)OC(C(=O)NC1CCCCC1)c1ccccc1 (centres undefined) 0.59%, CCOC(=O)COc1nc(C)cc(C(F)(F)F)c1C#N -0.16%, COc1ccccc1CNC(=O)CCn1c(=O)sc2ccccc21 -0.92%, CSCc1ccc(C(=O)Nc2cc(C)cc(C)c2)cc1 0.79%, CC(=O)Nc1ccc(Nc2c3ccccc3nc3ccccc23)cc1 4.18%, CC(C)(C)C(=O)NCCCNc1ccc([N+](=O)[O-])cc1 0.65%, Cc1noc(C)c1COC(=O)c1cc2ccccc2cc1O -2.59%, CCc1ccc(/C=N/NC(=O)c2ccc(OC3CCCC3)cc2)s1 0.66%, COc1ccc(-c2ccc(CCC(=O)O)n2NC(=O)c2ccc(C(C)(C)C)cc2)cc1 -0.13%, CCC(C)(C)NC(=O)C1c2ccccc2Oc2ccccc21 0.03%, Cc1c(NC(=O)Nc2ccccc2)cccc1[N+](=O)[O-] 1.03%, Cc1nn(CC(=O)Nc2ccc(N(C)C)cc2)c(C)c1[N+](=O)[O-] -0.79%, Cc1ccc(/C([O-])=C(/C(=S)NCc2ccco2)[n+]2ccccc2)cc1[N+](=O)[O-] 0.47%, CC1CN(C(=O)c2ccccc2NS(=O)(=O)c2cccc([N+](=O)[O-])c2)CC(C)O1 (centres undefined) 1.5%, Cc1ccc(CC(=O)Nc2cccc(C#N)c2)cc1 1.55%, COc1ccc(CCNC(=O)COC(=O)Cc2cc(OC)c(OC)c(OC)c2)cc1 -1.28%, COc1cc(/C=C/C(=O)OCC(=O)Nc2cccc(Oc3ccccc3)c2)ccc1O 0.15%, COc1ccc(-c2cn3ccc(C)cc3n2)cc1 0.65%, O=C(OCc1ccc([N+](=O)[O-])cc1)c1ccccn1 -1.16%, Fc1ccc(Nc2nnns2)cc1 1.1%, CCN(CC)S(=O)(=O)c1cccc(-c2n[nH]c(=S)n2/N=C/c2ccc(C(=O)OC)cc2)c1 0.89%, FC(F)(F)c1ccnc(Oc2ccc(C3=NCCS3)cc2)c1 -0.27%, O=C(/C(=C/c1cccc(Cl)c1)c1nc2ccccc2[nH]1)c1ccccc1 -0.48%, CS(=O)(=O)c1sc(C(=O)NC(=S)Nc2ccc(OC(F)(F)F)cc2)c2c1C=CCC2 -1.4%, Cc1cc(C(=O)COC(=O)C2CC2)c(C)n1-c1ccc(F)cc1 1.5%, N/C(=N\OC(=O)c1ccc2c(c1)OCO2)c1ccc(Br)cc1 -1.54%, O=C(CSc1nnc(C2CC2)n1Cc1ccccc1)Nc1cccnc1Cl 0.19%
